# This is part of a sample that, as a whole, favours compounds with a hit. Of some 83,000 tested, about 20% had one in any assay.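 Assay: single dose, 48 h. Readout: percent growth (0 = no net growth; negative = cell death). Active: <10.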 The source made the active and inactive calls.
# System: PC-3 prostate
# Assay: NCI-60 one-dose screen, 48 h (100 = growth as untreated, 0 = no growth, -100 = all killed)
# Settings: 10 µM unless noted
row,Compound,growth
1,Cc1ccc(-c2csc(NC(=O)CN3CCN(c4cc5c(cc4F)c(=O)c(C(=O)O)cn5C4CC4)CC3)n2)cc1,6.64% (active)
2,CCOC(=O)c1c(C)c2c(n1C)CSc1cc(C(=O)c3ccccc3)c(=O)[nH]c1-2,82.5% [100 µM] (inactive)
3,CC(=O)N(N=Nc1ccccc1)c1cccc2ccccc12,68.1% (inactive)
4,Cc1ccc(-c2nc(/C=C3/C(=O)Nc4ccccc43)c3ccccn23)cc1,78.3% (inactive)
5,CC(C)c1ccc(NC(=O)Nc2ccc(NC(=O)CCCC(=O)NOCc3ccccc3)cc2)cc1,93.3% (inactive)
6,C=C(C)[C@@H]1CC[C@]2(C(=O)OC)CC[C@]3(C)[C@H](CC[C@@H]4[C@@]5(C)C/C(=C/NC(N)=S)C(=O)C(C)(C)[C@@H]5CC[C@]43C)[C@@H]12,67.6% (inactive)
7,COc1ccc(/C=C2\COc3ccc(O)c(O)c3C2=O)cc1,17.7% (inactive)
8,Clc1ccc(CNc2c3ccccc3nc3ccccc23)cc1,38.7% (inactive)
9,O=C(Nc1ncc(Cc2ccc(Cl)c(C(F)(F)F)c2)s1)c1ccc2nnsc2c1,38.3% (inactive)
10,C/C(=C(/c1ccc(Cl)cc1)c1ccc(OCCN2CCCC2)cc1)c1ccc(Cl)cc1,66.4% (inactive)
11,CC(C)CCNC(=O)Cn1cccc(NC(=O)OCc2ccccc2)c1=O,92.3% (inactive)
12,Cc1nc2sc(C(=O)Nc3ccccc3)c(N)c2cc1C(=O)c1ccccc1,33.4% (inactive)
13,COC(=O)c1c2c(c(C)[n+]([O-])c1C)C(=O)C(NCc1ccc(Cl)cc1)=CC2=O,33.5% (inactive)
14,CCOC(=O)c1cn2ncnc(Oc3ccc(NC(=O)NC4CCCCC4)c(Cl)c3)c2c1C,67.7% (inactive)
15,CS(=O)(=O)c1cccc(-c2c(-c3cccc(OS(N)(=O)=O)c3)nc3sccn23)c1,106% (inactive)
16,O=C(NNc1nccc(Nc2ccc(S(=O)(=O)Nc3ccncc3)cc2)n1)c1ccccc1,100% (inactive)
17,C[C@]12CC[C@@H]3c4ccc(O)c([N+](=O)[O-])c4CC[C@H]3[C@@H]1CCC2=O,97% (inactive)
18,O=C(c1ccc(-c2nc(CSc3nc4ccccc4s3)no2)cc1)N1CCSCC1,63.5% (inactive)
19,CCS/C(Nc1ccccc1)=C(\C#N)C(=O)N/N=C/c1ccc(Cl)cc1Cl,31.5% (inactive)
20,c1ccc(C2=NN[C@H](c3cn(-c4ccccc4)nc3-c3ccccc3)C2)cc1,43.5% (inactive)

row,Compound,growth
1,COc1cc(/C=C\c2cc(/C=C\c3ccc(O)c(OC)c3)n(C(=O)COc3ccc(Cl)cc3Cl)n2)ccc1O,10.2% (inactive)
2,Cc1ccccc1NC(=O)c1sc2nc(C)c(C(=O)/C=C/c3ccccc3)cc2c1N,29% (inactive)
3,CC(C)n1cnc2c(=S)nc[nH]c21,98.7% (inactive)
4,CCOC(=O)/C=C1\S/C(=N\Nc2cc(=O)[nH]c3ccc(Cl)cc23)N(c2ccccc2)C1=O,85.4% (inactive)
5,COc1cc(-c2cc(-c3ccc(N(C)C)cc3)nc(N3CCC(O)CC3)c2C#N)cc(OC)c1OC,12.7% (inactive)
6,CN1C(=O)/C(=C/c2ccc(C(=O)Nc3ncc(Cc4ccc(Cl)cc4)s3)cc2)SC1=S,55.1% (inactive)
7,O=C1c2c(c3c4ccccc4[nH]c3c3ccc4ccccc4c23)C(=O)N1CCN1CCCCC1,53.3% (inactive)
8,O=c1oc2c(cnc3ccccc32)cc1-c1ccsc1,90.5% (inactive)
9,Cc1cccc2c1NC(=O)C2(c1ccc(O)cc1)c1ccc(O)cc1,38.9% (inactive)
10,CC(=O)OCc1nc(C#N)c(N(C)C)o1,104% (inactive)
11,CCN(CC)CCCN1C(=O)c2c(c(C)c3c(oc4cc(O)ccc43)c2C)C1=O,-67.5% (active)
12,CCOC(=O)c1c(C)nc2c(c1N)CC(=O)N2Cc1cc(F)cc(Cl)c1,77.9% (inactive)
13,COc1ccc2nc(NC(=O)CSc3nnc4n3S(=O)(=O)c3ccccc3N4C)sc2c1,94.7% (inactive)
14,CCOP(=O)(OCC)c1nc(-c2ccccc2)oc1NCc1cccnc1,101% (inactive)
15,C#CCn1cnc2c(Nc3cccc(NC(=O)C=C)c3)ncnc21,71.5% (inactive)
16,O=C(COc1ccc(-c2nc3ccccc3[nH]2)cc1)N=Nc1c(O)[nH]c2ccc(Cl)cc12,25.9% (inactive)
17,c1cc2[nH]ncc2cc1-c1nc2ccc3[nH]ncc3c2c2c1CCCC2,23.1% (inactive)
18,CCn1c(=S)[nH]c2c(=O)n(C)c(=O)n(C)c21,100% (inactive)
19,C=CCn1c(SCC(=O)Nc2ccc(C(=O)/C=C/c3cc4cc(OC)ccc4nc3Cl)cc2)nnc1-c1ccc(Br)cc1,68.2% (inactive)
20,O=C1c2cccc3cccc(c23)C(=O)N1N1C(=O)c2cccc3c(N4CCOCC4)ccc(c23)C1=O,91.2% (inactive)
